# Where “and” joins values, the source holds several entries; their conditions need not be identical. Equal entries are not always repeated. Calls of active or inactive are those of the source. Rule as the data show it, unless noted: active = inhibition above about 80%; inactive = the rest.
# Assays:
# [1] = viability loss with induced miR-34 in A549 – imaging, A549 dox-inducible miR-34, nuclei and caspase counts, primary screen (AID 1347080;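 active = compounds whose cell count with miR-34 switched on is under 0.7 times the count with it off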); conditions: A549 miR-34 inducible, Hoechst nuclei count, 48 h
# [2] = MELAS cybrid and Rieske KO viability enhancers – cell-based, MELAS cybrids, Rieske KO mouse fibroblasts, CellTiter-Glo, primary screen (AID 1508586;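 active = mean z-score across replicates of 1.96 or higher in either the MELAS or the Rieske mutant cell line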;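 also: z relative to plate mean and SD of compound and empty wells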); conditions: low glucose
# [3] = galactose survival enhancers in mitochondrial complex I cybrids – cell-based, galactose medium, ATP luminescence, primary screen (AID 1645843;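 active = z-score of at least 1.8 in each of two replicates, scored against plate mean and spread of sample wells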;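 also: positive z means more ATP and so rescue of galactose-driven cybrid death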); conditions: complex I mutant cybrid cells, 72 h, stronger effect = higher value
# [4] = growth inhibition, single agent or in combination, cell-based, chromothripsis tumors, cisplatin or BGB combos (AID 1671449); conditions: LFS_MB_P medulloblastoma cells;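 also: cells exposed for 96 hours; 0% = vehicle DMSO and 100% = killing by high DMSO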
# [5] = growth inhibition, single agent and combos, cell-based, chromothripsis tumors, cisplatin or BGB combos (AID 1671450); conditions: HDN33 neuroblastoma cells, stronger effect = higher value;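 also: cells exposed to compound for four days; 0% = vehicle DMSO and 100% = cell killing by high DMSO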
# [6] = growth inhibition, single agents and combos, ICB984, cell-based, cisplatin or BGB combos, synergistic combos for chromothripsis tumors (AID 1671451; call rule not given here;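 also: cells exposed for 96 hours before readout; 0% = vehicle DMSO and 100% = killing by high DMSO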); conditions: ICB984 medulloblastoma cells, drug combinations, stronger effect = higher value
# [7] = growth inhibition, single agents and combos, LFS_MB_1R, cell-based, cisplatin or BGB combos, synergistic combos for chromothripsis tumors (AID 1671452); conditions: LFS_MB_1R medulloblastoma cells, stronger effect = higher value;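 also: cells exposed for 96 hours before readout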
# [8] = growth inhibition, single agents and combos, HTB85, cell-based, BGB or cisplatin IC20 combos, synergistic combos for chromothripsis tumors (AID 1671453); conditions: HTB85 osteosarcoma cells, drug combinations, stronger effect = higher value;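 also: cells exposed for 96 hours before readout; 0% = vehicle DMSO and 100% = high DMSO killing control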
# [9] = growth inhibition, single agents and combos, CRL2098, cell-based, BGB or cisplatin IC20 combos, synergistic combos for chromothripsis tumors (AID 1671454); conditions: CRL2098 osteosarcoma cells, drug combinations, stronger effect = higher value;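 also: cells exposed for 96 h before readout; 0% = vehicle DMSO and 100% = killing by high DMSO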
# [10] = growth inhibition, single agents and combos, HD-MB03, cell-based, BGB or cisplatin IC20 combos, synergistic combos for chromothripsis tumors (AID 1671455; in the data active = inhibition above about 83%;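 also: 0% = vehicle DMSO and 100% = high DMSO as cytotoxic control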); conditions: HD-MB03 medulloblastoma cells, stronger effect = higher value
# [11] = growth inhibition, single agents and combos, UWB1.289, cell-based, BGB or cisplatin combos, synergistic combos for chromothripsis tumors (AID 1671456); conditions: UWB1.289 ovarian carcinoma cells, stronger effect = higher value;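 also: cells exposed to compound for four days; 0% = vehicle DMSO and 100% = killing by high DMSO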
# [12] = growth inhibition, single agents and combos, LFS_MB_2R, cell-based, cisplatin combos, synergistic combos for chromothripsis tumors (AID 1671457); conditions: LFS_MB_2R medulloblastoma cells, stronger effect = higher value;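 also: cells exposed to compound for four days before readout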
# [13] = growth inhibition, MDA-MB-436, cell-based, BGB or cisplatin combos, synergistic combos for chromothripsis tumors (AID 1671458; call rule not given here;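 also: cells exposed for 96 hours; 0% = vehicle DMSO and 100% = killing by high DMSO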); conditions: MDA-MB-436 breast carcinoma growth inhibition, drug combinations, stronger effect = higher value
# [14] = UWB1.289_BRCA1 ovarian cancer growth, cell-based, BGB or cisplatin combinations (AID 1671459); conditions: UWB1.289 BRCA1 ovarian carcinoma, drug combinations, stronger effect = higher value
# [15] = drug combination toxicity in non-malignant astrocytes – cell-based, BGB or cisplatin IC20 combos, cytotoxicity control for chromothriptic childhood tumor combination screen (AID 1671460); conditions: Human astrocytes, viability inhibition, drug combinations, at 0.5 µM, stronger effect = higher value;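 also: cells exposed to compounds for 96 hours before viability readout; 0% = vehicle and 100% = killing control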
# [16] = BT084 cell growth, single and combined drugs, ICGC_MB145, cisplatin and BGB IC40 combos (AID 1671461); conditions: BT084 medulloblastoma cells, drug combinations, stronger effect = higher value;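 also: cells exposed to drugs for 96 hours; 0% = vehicle DMSO and 100% = high DMSO full killing control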
# [17] = RCMB18 cell growth, single agent and combined, cisplatin and BGB IC40 combos (AID 1671462); conditions: RCMB18 medulloblastoma cells, stronger effect = higher value;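 also: cells exposed to compound for four days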
# [18] = CRL1545 cell growth, single agent and combined, cisplatin and BGB IC20 combos (AID 1671464); conditions: CRL1545 osteosarcoma cells, stronger effect = higher value;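 also: cells exposed to compound for 96 hours before readout; 0% = vehicle DMSO and 100% = high DMSO killing control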
# [19] = stronger effect = lower value, cell number ratio, induced over uninduced
# [20] = measured here: relative caspase fold change +Dox/-Dox
# [21] = measured here: total cells with miR-34 induction, stronger effect = lower value
# [22] = measured here: total cells without miR-34 induction
# [23] = MELAS cybrid survival, CellTiter-Glo 48 h, stronger effect = higher value
# [24] = Rieske KO mouse fibroblast survival, CellTiter-Glo 72 h
# [25] = measured here: combination with BGB IC40, at 0.05 µM
# [26] = measured here: with BGB IC20 combination, at 0.5 µM
# [27] = measured here: with cisplatin IC20 combination, at 0.5 µM
# [28] = measured here: combination with cisplatin, at 0.5 µM
# [29] = measured here: combination with cisplatin, at 5 µM
compound,measurement,setting,value
O=c1[nH]cnc2c1ncn2C1CCC(CO)O1 (stereo not drawn),fold change,[1]; [19],0.874 (inactive) and 0.873 (inactive)
same,fold change,[1]; [20],1.69 and 1.3
same,cell count,[1]; [21],9660 and 7790
same,cell count,[1]; [22],11100 and 8920
same,z-score,[2]; [23],-0.36 (inactive)
same,z-score,[2]; [24],0.371
same,z-score,[3],0.465 (inactive)
same,inhibition,"[4]; at 0.5 µM, stronger effect = higher value",-32.9% (inactive)
same,inhibition,"[4]; measured here: combination with BGB IC20, at 0.005 µM",-16.1%
same,inhibition,"[4]; measured here: combination with BGB IC40, at 0.005 µM",-29.5%
same,inhibition,[4]; [25],-24.5%
same,inhibition,"[4]; measured here: combination with cisplatin, at 0.5 µM, stronger effect = higher value",-38.2%
same,inhibition,"[4]; measured here: combination with cisplatin, at 5 µM, stronger effect = higher value",-16.6%
same,inhibition,"[5]; BGB combo, at 5 µM",-15.1%
same,inhibition,[5]; at 0.5 µM,-10.3% (inactive)
same,inhibition,"[5]; cisplatin combo, at 5 µM",0.055%
same,inhibition,[5]; [26],-9.52%
same,inhibition,[5]; [27],-5.77%
same,inhibition,"[5]; single agent, at 5 µM",-6.37%
same,inhibition,"[6]; BGB IC20 combo, at 0.005 µM",3.8%
same,inhibition,"[6]; BGB IC40 combo, at 0.005 µM",-17.3%
same,inhibition,"[6]; BGB IC40 combo, at 0.05 µM",-42.9%
same,inhibition,[6]; at 0.5 µM,-12.4% (inactive)
same,inhibition,"[6]; cisplatin combo, at 0.05 µM",-46.9%
same,inhibition,"[6]; cisplatin combo, at 0.5 µM",-0.57%
same,inhibition,"[6]; cisplatin combo, at 5 µM",-45.9%
same,inhibition,"[6]; measured here: 5 uM single agent, at 5 µM",-17.3%
same,inhibition,[7]; at 0.5 µM,-24.1% (inactive)
same,inhibition,[7]; [25],-1.26%
same,inhibition,[7]; [28],-27.1%
same,inhibition,[7]; [29],-51.2%
same,inhibition,[8]; at 0.5 µM,0.13% (inactive)
same,inhibition,"[8]; measured here: with BGB IC20, at 0.5 µM",-29.8%
same,inhibition,"[8]; measured here: with BGB IC20, at 5 µM",-39.1%
same,inhibition,"[8]; measured here: with cisplatin IC20, at 0.5 µM",5.05%
same,inhibition,"[8]; measured here: with cisplatin IC20, at 5 µM",-50%
same,inhibition,"[8]; single agent, at 5 µM",-11.3%
same,inhibition,[9]; at 0.5 µM,-44.8% (inactive)
same,inhibition,"[9]; measured here: combination with BGB at IC20, at 0.5 µM",-57.1%
same,inhibition,"[9]; measured here: combination with cisplatin at IC20, at 0.5 µM",-26.9%
same,inhibition,[10]; at 0.5 µM,-5.57% (inactive)
same,inhibition,"[10]; measured here: combo with BGB at IC20, at 0.5 µM",0.583%
same,inhibition,"[10]; measured here: combo with cisplatin at IC20, at 0.5 µM",-5.27%
same,inhibition,[11]; at 0.5 µM,-1.68% (inactive)
same,inhibition,"[11]; measured here: inhibition with BGB combination, at 0.05 µM",-32%
same,inhibition,"[11]; measured here: inhibition with cisplatin combination, at 0.05 µM",-6.01%
same,inhibition,[12]; at 0.5 µM,-19.9% (inactive)
same,inhibition,[12]; [28],-27.6%
same,inhibition,[12]; [29],-58%
same,inhibition,[13]; at 0.5 µM,-28.3% (inactive)
same,inhibition,"[13]; measured here: BGB combination, at 0.5 µM",-25.6%
same,inhibition,"[13]; measured here: BGB combination, at 5 µM",-24.3%
same,inhibition,"[13]; measured here: cisplatin combination, at 0.5 µM",-38.2%
same,inhibition,"[13]; measured here: cisplatin combination, at 5 µM",-39%
same,inhibition,"[14]; BGB combination, concentration series, at 5 µM",-6.99%
same,inhibition,[14]; at 0.5 µM,-4.59% (inactive)
same,inhibition,"[14]; cisplatin combination, concentration series, at 5 µM",5.72%
same,inhibition,[15],4.8% (inactive)
same,inhibition,[15]; measured here: combo with BGB IC20,-5.94%
same,inhibition,[15]; measured here: combo with cisplatin IC20,2.75%
same,inhibition,[16]; at 0.5 µM,-19.3% (inactive)
same,inhibition,"[16]; cisplatin combination, at 0.5 µM",2.66%
same,inhibition,"[16]; cisplatin combination, at 5 µM",7.38%
same,inhibition,"[16]; measured here: BGB IC40 combination 0.05 uM, at 0.05 µM",1%
same,inhibition,"[16]; single agent, at 5 µM",-10.4%
same,inhibition,[17]; at 0.5 µM,-28.1% (inactive)
same,inhibition,"[17]; cisplatin combo, at 5 µM",-8.55%
same,inhibition,"[17]; measured here: BGB IC40 combination, at 0.05 µM",12.3%
same,inhibition,[17]; [28],-23.6%
same,inhibition,"[17]; single agent, at 5 µM",-21%
same,inhibition,[18]; at 0.5 µM,-13.6% (inactive)
same,inhibition,[18]; [26],0.279%
same,inhibition,[18]; [27],-23.2%
same,inhibition,"[18]; single agent, at 0.05 µM",-52.8%
same,inhibition,"[18]; single agent, at 5 µM",-4.43%
O=C(Cn1nc(Cc2ccccc2)c2ccccc2c1=O)NCCc1ccco1,fold change,[1]; [19],0.937 (inactive)
same,fold change,[1]; [20],0.881
same,cell count,[1]; [21],8560
same,cell count,[1]; [22],9130
same,z-score,[2]; [23],1.48 (inactive)
same,z-score,[2]; [24],0.664
same,z-score,[3],-0.33 (inactive)
Cc1ccc(NC(=O)C2CC23CCCCC3)cn1 (stereo not drawn),fold change,[1]; [19],0.887 (inactive)
same,fold change,[1]; [20],0.564
same,cell count,[1]; [21],8250
same,cell count,[1]; [22],9300
same,z-score,[2]; [23],-0.13 (inactive)
same,z-score,[2]; [24],-0.332
same,z-score,[3],-0.27 (inactive)
COc1ccc(N2CCN(c3ncnc4sccc34)C(C)C2=O)cc1 (stereo not drawn),fold change,[1]; [19],0.791 (inactive)
same,fold change,[1]; [20],1.18
same,cell count,[1]; [21],6180
same,cell count,[1]; [22],7810
same,z-score,[2]; [23],-0.528 (inactive)
same,z-score,[2]; [24],-0.443
same,z-score,[3],-0.505 (inactive)
COc1ccc(OC)c(-c2nc3ccccc3o2)c1,fold change,[1]; [19],0.826 (inactive)
same,fold change,[1]; [20],1.28
same,cell count,[1]; [21],6950
same,cell count,[1]; [22],8410
same,z-score,[2]; [23],0.0538 (inactive)
same,z-score,[2]; [24],0.572
same,z-score,[3],-0.51 (inactive)
